Data published in PubChem BioAssay (NCATS).
Values joined by “and” are separate entries in the source; they are usually repeats but may differ in a detail not shown here. Equal values may be shown once. Results filed as inconclusive are left out. Entries that show only a call come without a potency. Active and inactive are the calls of the source. Unless noted, calls come from the whole dose curve; as a rule, active = well fitted curve in the direction sought with a large enough effect; inconclusive = small, poorly fitted or top-dose-only effect, or another doubt; inactive = no such curve, though single readings can be large; an effect the other way counts as inactive or inconclusive.

Experiments:
[1] = qHTS of Nrf2 Activators: LOPAC Validation (AID 624149); conditions: Nrf2/ARE reporter cell assay; series mostly up to 46.1 µM
In short: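 Luciferase signal from ARE activation, read with Steady-Glo after 30 min at room temperature. Compounds were pin-transferred onto AREc32_Fluc cells (1000/well, OPTI-MEM/5% FBS, seeded overnight) and left 24 hr at 37 deg C.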

[2] = HTS Assay for Allosteric Antagonists of the Human D2 Dopamine Receptor: Hit Validation in HTRF (AID 624455); conditions: Cells stably expressing D1 dopamine receptor, inhibition mode; series mostly up to 46.1 µM;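 note: stable D1 dopamine receptor cell line scored for blocking the D1 response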
In short: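 Inhibition of the D1-mediated response was measured by HTRF. Cells used were a line stably expressing the D1 dopamine receptor.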

[3] = qHTS assay for small molecule agonists of the antioxidant response element (ARE) signaling pathway (AID 651741; active = well fitted activation curve with a large enough effect in the signal ratio; the % refers to the signal ratio); conditions: HepG2 ARE-bla reporter, beta-lactamase FRET ratio, 16 h; series mostly up to 96 µM
In short: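 Reporter: beta-lactamase under ARE, stably in HepG2. Exposure: 16 h, 37 C, compounds delivered in DMSO by pin tool after 5 h cell preincubation. Readout: FRET substrate fluorescence after 2 h at RT.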

[4] = qHTS assay for small molecule activators of the p53 signaling pathway (AID 651743; active = well fitted activation curve with a large enough effect in the signal ratio, not every such curve was filed as active; the % refers to the signal ratio); conditions: HCT-116 p53RE-bla, beta-lactamase FRET ratio, 16 h; activation: stronger effect = higher value
In short: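 Agonist-mode quantitative HTS in HCT-116 cells carrying a p53-response-element beta-lactamase reporter; 16 h compound treatment at 37 C, then FRET substrate loading for 2 h at room temperature and fluorescence read.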

Structure (SMILES)	outcome [1]	Potency [2]	Potency [3]	activation [4]
COCCCC/C(=N\OCCN)c1ccc(C(F)(F)F)cc1	inactive	inactive		
CCOC(=O)C1=C(C)NC(C)=C(C(=O)OC)C1c1cccc([N+](=O)[O-])c1 (stereo unspecified)	inactive	inactive		
NC(=O)c1ncn([C@@H]2O[C@H](CO)[C@@H](O)[C@H]2O)c1O	inactive	inactive		
CN(C)C/C=C(/c1ccc(Br)cc1)c1cccnc1	inactive	inactive		
Cc1ccc(S(=O)(=O)NC(=O)NN2CCCCCC2)cc1	inactive	inactive	inactive	
CN(C)CCCN1c2ccccc2Sc2ccccc21	inactive	inactive		
CCN(CC)CCCN(c1ccccc1)C1Cc2ccccc2C1	inactive	inactive		
CC(C(=O)O)c1ccc(CC2CCCC2=O)cc1 (stereo unspecified)	inactive	inactive		
CN(C)C(=O)Oc1ccc[n+](C)c1	inactive	inactive		
COc1cc2c(cc1OC)-c1cc(=Nc3c(C)cc(C)cc3C)n(C)c(=O)n1CC2	inactive	inactive		
C[C@]12CC[C@@H]3c4ccc(O)cc4C[C@@H](CCCCCCCCCS(=O)CCCC(F)(F)C(F)(F)F)[C@H]3[C@@H]1CC[C@@H]2O (stereo partly specified)	inactive	inactive		
Cc1nc2c([nH]1)c(=O)n(C)c(=O)n2Cc1ccco1	inactive	inactive		
Cc1cc(C)c(/C=C2\C(=O)Nc3ccccc32)[nH]1	inactive	inactive		
COC(=O)[C@H]1[C@H]2C[C@@H]3c4[nH]c5cc(OC)ccc5c4CCN3C[C@H]2C[C@@H](OC(=O)c2cc(OC)c(OC)c(OC)c2)[C@@H]1OC	inactive	inactive		3.91% (inactive) and 8.14% (inactive)
C#CCN(C)CCCOc1ccc(Cl)cc1Cl	inactive	inactive		
CSc1ccc(C(=O)c2[nH]c(=O)[nH]c2C)cc1	inactive	inactive		
N[C@@H](COP(=O)(O)O)C(=O)O	inactive	inactive		
CCC(=O)c1ccc2c(c1)N(CCCN(C)C)c1ccccc1S2	inactive	inactive		
O=C(CCCN1CCC(O)(c2cccc(C(F)(F)F)c2)CC1)c1ccc(F)cc1	inactive	inactive		
CC(C)(C)NCC(O)c1cc(O)cc(O)c1 (stereo unspecified)	inactive	inactive		
CN/C(=C\[N+](=O)[O-])NCCSCc1ccc(CN(C)C)o1		inactive		
CCCCOCCOCCOCc1cc2c(cc1CCC)OCO2			inactive	
OCCN1CCN(CC/C=C2/c3ccccc3Sc3ccc(C(F)(F)F)cc32)CC1	inactive	inactive		
